Laboratory results from PubChem BioAssay (NCATS).
Inconclusive results are not listed. Unmarked numbers belong to inactive results. Activity calls are given as the source filed them. The call rests on the fitted dose curve; in most records, active means well fitted cell-killing curve with a large enough effect; inconclusive means small, poorly fitted or top-dose-only effect, or effect the other way; inactive means flat fitted curve, though single readings scatter.

Each compound was assayed on JEG-3 (assay: Primary qHTS to identify gynecologic anti-cancer compounds using libraries of approved drugs and bioactive compounds (AID 1345084; further: nearly all actives have a fitted effect of over 55% in size)). Settings: Gynecologic cancer cell panel viability, ATPlite luminescence, 48 h; series mostly up to 57.5 µM; activity change, negative = cytotoxicity: at the top concentration.
Summary of the method: (§1)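 Cells, 1,000 per well, plated 16 h, then exposed 48 h at 37 C to compounds. Viability by ATPlite luminescence after 15 min at room temperature.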
On the % scale 0 is the no-effect control and ±100 the full control effect; potency means the concentration at half of the fitted maximal effect.

Structure (SMILES) | activity change, negative = cytotoxicity
CN(C(=O)CCCOc1ccc2[nH]c(=O)ccc2c1)C1CCCCC1 | -4.24%
NC(=O)N1c2ccccc2C=Cc2ccccc21 | -3.82%
CCCN(CCC)CCc1cccc2c1CC(=O)N2 | -12.4%
CCn1nc(C(=O)O)c(=O)c2cc3c(cc21)OCO3 | 5.71%
CCc1c(C)[nH]c2c1C(=O)C(CN1CCOCC1)CC2 (stereo not drawn) | 5.14%
C[C@]12CCC(=O)C=C1CC[C@@H]1[C@@H]2C(=O)C[C@@]2(C)[C@H]1CC[C@]2(O)C(=O)CO | 5.32%
COc1ccc2c(c1OC)C(=O)O[C@@H]2[C@H]1c2c(cc3c(c2OC)OCO3)CCN1C | 5.68%
COc1cc(Cc2cnc(N)nc2N)cc(OC)c1OC | -4.41%
N[C@@H](COP(=O)(O)O)C(=O)O | 13.2% [at 25.3 µM]
CN1CCN(CC(=O)N2c3ccccc3C(=O)Nc3cccnc32)CC1 | -2.67% [at 6.55 µM]
COc1ccc(CCN(C)CCCC(C#N)(c2cc(OC)c(OC)c(OC)c2)C(C)C)cc1OC (stereo not drawn) | -1.3%
CN/C(=C\[N+](=O)[O-])NCCSCc1ccc(CN(C)C)o1 | -12.1%
OC(CCN1CCCCC1)(c1ccccc1)C1CCCCC1 (stereo not drawn) | -22.7%
CCN1CCC[C@H]1CNC(=O)c1c(O)c(Cl)cc(Cl)c1OC | -1.28%
COC(=O)C1=C(C)NC(C)=C(C(=O)OC(C)(C)CN(C)CCC(c2ccccc2)c2ccccc2)C1c1cccc([N+](=O)[O-])c1 (stereo not drawn) | 1.17%
CC(=O)Nc1nnc(S(N)(=O)=O)s1 | 0.891%
CN(C)CCCN1c2ccccc2Sc2ccccc21 | 11.9%
CC(C)NCC(O)c1cc(O)cc(O)c1 (stereo not drawn) | -14.8%

Structure (SMILES) | activity change, negative = cytotoxicity
CN(C)CCOC(=O)COc1ccc(Cl)cc1 | -1.46%
CCCCCCCC/C=C\CCCCCCCC(=O)NCc1ccc(O)c(OC)c1 | -0.234%
CNC1(C)C2CCC(C2)C1(C)C (stereo not drawn) | 16.2%
CCCCNc1c(C(=O)OCC)c(C)nc2c1cnn2CC | 8.41%
CN(C)C/C=C(/c1ccc(Br)cc1)c1cccnc1 | 12.6%
CO[C@@]1(NC(=O)CSCC#N)C(=O)N2C(C(=O)O)=C(CSc3nnnn3C)CS[C@@H]21 | -6.47%
CCN1CCc2nc(N)oc2CC1 | 8.74%
C[C@]12CCC(=O)C=C1CC[C@@H]1[C@@H]2CC[C@@]2(C)[C@H]1CC[C@]2(O)C(=O)CO | -10.4%
CCN(CC)CC(=O)Nc1c(C)cccc1C | 10.3%
C(=C\c1ccccc1)/CN1CCN(C(c2ccccc2)c2ccccc2)CC1 | 10.3%
Cc1nc2ccccn2c(=O)c1CCN1CCC(C(=O)c2ccc(F)cc2)CC1 | -2.22%
c1ccc2c(c1)CCCC2C1=NCCN1 (stereo not drawn) | -3.91%
Cc1nc2sccn2c(=O)c1CCN1CCC(=C(c2ccc(F)cc2)c2ccc(F)cc2)CC1 | 4.77%
CCCNC(C)C(=O)Nc1ccccc1C (stereo not drawn) | -1.65%
O=C(O)CP(=O)(O)O | -15.3%
CN1C[C@H](C(=O)N[C@]2(C)O[C@@]3(O)[C@@H]4CCCN4C(=O)[C@H](Cc4ccccc4)N3C2=O)C[C@@H]2c3cccc4[nH]cc(c34)C[C@H]21 | 0.506%
Cc1nnc(SCC2=C(C(=O)O)N3C(=O)[C@@H](NC(=O)Cn4cnnn4)[C@H]3SC2)s1 | -20.3%
Fc1ccc(C(c2ccc(F)cc2)N2CCN(C/C=C/c3ccccc3)CC2)cc1 | 7.03%

What follows are compounds tested on OV90 in the same assay as above. Settings: Gynecologic cancer cell panel viability, ATPlite luminescence, 48 h; series mostly up to 57.5 µM; activity change, negative = cytotoxicity: at the top concentration.
Summary of the method: as §1

Structure (SMILES) | activity change, negative = cytotoxicity | Potency
CN(C(=O)CCCOc1ccc2[nH]c(=O)ccc2c1)C1CCCCC1 | -21.3% | –
NC(=O)N1c2ccccc2C=Cc2ccccc21 | -24% | –
CCCN(CCC)CCc1cccc2c1CC(=O)N2 | -3.45% | –
CCn1nc(C(=O)O)c(=O)c2cc3c(cc21)OCO3 | 6.19% | –
CCc1c(C)[nH]c2c1C(=O)C(CN1CCOCC1)CC2 (stereo not drawn) | 23.3% | –
C[C@]12CCC(=O)C=C1CC[C@@H]1[C@@H]2C(=O)C[C@@]2(C)[C@H]1CC[C@]2(O)C(=O)CO | 5.88% | –
COc1ccc2c(c1OC)C(=O)O[C@@H]2[C@H]1c2c(cc3c(c2OC)OCO3)CCN1C | -29.8% | –
COc1cc(Cc2cnc(N)nc2N)cc(OC)c1OC | 0.93% | –
N[C@@H](COP(=O)(O)O)C(=O)O | 10.4% [at 25.3 µM] | –
CN1CCN(CC(=O)N2c3ccccc3C(=O)Nc3cccnc32)CC1 | 8.92% [at 6.55 µM] | –
COc1ccc(CCN(C)CCCC(C#N)(c2cc(OC)c(OC)c(OC)c2)C(C)C)cc1OC (stereo not drawn) | -25.6% | –
CN/C(=C\[N+](=O)[O-])NCCSCc1ccc(CN(C)C)o1 | – | 14.1 µM (active)
CCN1CCC[C@H]1CNC(=O)c1c(O)c(Cl)cc(Cl)c1OC | -1.16% | –
COC(=O)C1=C(C)NC(C)=C(C(=O)OC(C)(C)CN(C)CCC(c2ccccc2)c2ccccc2)C1c1cccc([N+](=O)[O-])c1 (stereo not drawn) | 8.89% | –
CC(=O)Nc1nnc(S(N)(=O)=O)s1 | 0.889% | –
CC(C)NCC(O)c1cc(O)cc(O)c1 (stereo not drawn) | -8.33% | –

Structure (SMILES) | activity change, negative = cytotoxicity | Potency
CN(C)CCOC(=O)COc1ccc(Cl)cc1 | 8.77% | –
CCCCCCCC/C=C\CCCCCCCC(=O)NCc1ccc(O)c(OC)c1 | -11.3% | –
CNC1(C)C2CCC(C2)C1(C)C (stereo not drawn) | 12.3% | –
CCCCNc1c(C(=O)OCC)c(C)nc2c1cnn2CC | 6.08% | –
CN(C)C/C=C(/c1ccc(Br)cc1)c1cccnc1 | 5.5% | –
CO[C@@]1(NC(=O)CSCC#N)C(=O)N2C(C(=O)O)=C(CSc3nnnn3C)CS[C@@H]21 | -11.2% | –
CCN1CCc2nc(N)oc2CC1 | 4.88% | –
C[C@]12CCC(=O)C=C1CC[C@@H]1[C@@H]2CC[C@@]2(C)[C@H]1CC[C@]2(O)C(=O)CO | -19.5% | –
CCN(CC)CC(=O)Nc1c(C)cccc1C | 2.35% | –
C(=C\c1ccccc1)/CN1CCN(C(c2ccccc2)c2ccccc2)CC1 | -17.7% | –
Cc1nc2ccccn2c(=O)c1CCN1CCC(C(=O)c2ccc(F)cc2)CC1 | -1.34% | –
c1ccc2c(c1)CCCC2C1=NCCN1 (stereo not drawn) | 3.87% | –
CCCNC(C)C(=O)Nc1ccccc1C (stereo not drawn) | 0.406% | –
O=C(O)CP(=O)(O)O | -11.8% | –
CN1C[C@H](C(=O)N[C@]2(C)O[C@@]3(O)[C@@H]4CCCN4C(=O)[C@H](Cc4ccccc4)N3C2=O)C[C@@H]2c3cccc4[nH]cc(c34)C[C@H]21 | -13.1% | –
Cc1nnc(SCC2=C(C(=O)O)N3C(=O)[C@@H](NC(=O)Cn4cnnn4)[C@H]3SC2)s1 | -2.4% | –
